This is one part of a sample in which hits are shown more often than they occur.
Tg IFNy HTS = inhibitors of Toxoplasma gondii growth with IFN-gamma. AID 1259416. Toxoplasma gondii growth in IFN-gamma-treated host cells; stronger effect = lower value. 69,000 compounds, 3.8% hits. activity change, negative = inhibition, % (no concentration beside the values); in the data active = activity change below about -70%, passing the limit was not always enough;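 also: host cells are HeLa cells infected with Toxoplasma gondii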
The depositor's hits bear a star; i = inactive; ! = repeats disagree.

SMILES	Tg IFNy HTS
Fc1ccc(CSc2nc(Nc3ccc(F)c(F)c3)c3ccccc3n2)cc1	-80*
O=C(NC1CCC1)[C@H]1C[C@H]2CN(Cc3ccccc3)C[C@H]1O2	18
COc1ccc(N2CCN(C(=O)c3cc4cccnc4n(Cc4ccc(F)cc4)c3=O)CC2)cc1	33
Cc1cccc2c1c(-c1ccc(C(N)=O)cc1)nn2C	8
C[C@H](Nc1ncnc2nc[nH]c12)c1cc2cccc(Cl)c2c(=O)n1-c1ccccc1	10
C=C1C(=O)[C@]23[C@H](O)[C@H]1CC[C@@H]2[C@@]12CO[C@]3(O)C[C@@H]1C(C)(C)CC[C@@H]2O	10
C[C@H](CO)N1C[C@H](C)[C@@H](CN(C)Cc2cccc3c2OCCCO3)OCc2cnnn2CCCC1=O	201
COc1ccc(-c2ccc(N)nc2)c(C)c1	5
Cc1oc(-c2ccc(C(=O)NCc3ccccn3)cc2)nc1CN1CCN(c2ccccc2)CC1	-29
Cc1[nH]nc2ccc(-c3cncc(OC[C@@H](N)Cc4ccccc4)c3)cc12	-78*
O=C(NC(=O)c1sc2ccccc2c1Cl)c1ccccc1O	-107*
COc1ccc(C(NC(=O)c2oc3c(C)cccc3c2C)c2ccncc2)cc1 (configuration not stated)	-50
CCOC(=O)[C@@]12CCCN(S(C)(=O)=O)C[C@@H]1CN(C(C)C)C2	-6
Cc1cccc(NC(=O)C(=O)NCCc2sc(-c3ccccc3)nc2C)c1	-36
CN1CCN(c2cc(C(F)(F)F)ccn2)CC1C(=O)O (configuration not stated)	-4
CCCn1cnnc1C(C)NC(=O)c1scc2c1OCCO2 (configuration not stated)	-6
COc1ccccc1-c1ccc2c(c1)O[C@H](CN(C)CC1CCOCC1)[C@@H](C)CN([C@H](C)CO)S2(=O)=O	-52
COCc1ncc(CN2CCN(c3ccccc3C)CC2C)cn1 (configuration not stated)	0
CCOC(=O)Cc1nn(Cc2ccc(Br)cc2F)c(=O)c2ccccc12	-8
CCNC[C@@H]1[C@@H](c2ccc(-c3ccc(F)cc3)cc2)[C@@H](CO)N1C(=O)C1CC1	-51
Cc1ccc(OCCN(C)C)c(NC(=O)c2noc3c2CC(C(C)(C)C)CC3)c1 (configuration not stated)	-74*
CC1=NOC(C)(C(=O)NCc2cccnc2N(C)Cc2ccccc2)C1 (configuration not stated)	-1
COCCN1C(=O)CCc2cc(NC(=O)COc3cccc(C)c3)ccc21	4
O=C(CN1C(=O)CCc2cc(S(=O)(=O)N3CCCC3)ccc21)Nc1cccc(Cl)c1	-103*
Cc1oc(=O)oc1COC(=O)C1=C([C@H]2CCCO2)S[C@@H]2[C@@H]([C@@H](C)O)C(=O)N12	6
SMILES	Tg IFNy HTS
Cc1ccc(Nc2nc(C(=O)NCc3ccccc3)nc3ccccc23)cc1	14
COCCN1c2ccccc2[C@H]2CN(S(=O)(=O)C3CC3)CC[C@@H]21	9
Cc1oc(-c2cccc(Cl)c2)nc1CN1CCCC(C(=O)NC2CCCCCC2)C1 (configuration not stated)	-56
O=C(NCc1ccc(C(F)(F)F)cc1)c1c(O)c2cccnc2[nH]c1=O	91
Cn1nnc2c1C(COCCN1CCCC1)CN(S(C)(=O)=O)C2 (configuration not stated)	-36
COc1cccc(S(=O)(=O)N2CCC(c3nc(C(=O)N4CCCC4)c(C)o3)CC2)c1	58
Cc1cccc(CN2CCC(CNc3nc(-c4ccc(Cl)cc4)nc4ccccc34)CC2)c1	-60
O=C1CC2(CCN(C(=O)c3ccno3)CC2)CN1Cc1cccc(F)c1	-1
COc1cccc(NC(=O)N[C@@H]2CC[C@H](CC(=O)N3CCN(C)CC3)O[C@@H]2CO)c1	20
CCCCc1ncc(CN2CCN(c3ncnc4ccccc34)CC2)[nH]1	-2
CC(=O)NCC(=O)N1[C@@H]2CC[C@H]1c1ccc(Nc3ncc(C(F)(F)F)c(NC4CCC4)n3)cc12	-74*
c1ccc(Nc2cccc3c(Nc4ccccc4)cccc23)cc1	14
CO[C@@H]1CN(C)C(=O)c2cc(NC(=O)C3CCCCC3)ccc2OC[C@H](C)N(C(=O)c2ccccc2)C[C@H]1C	80
Cc1cc(Nc2nc(N[C@@H](C)c3ncc(F)cn3)ncc2Cl)n[nH]1	15
C=C[C@H]1CN2CC[C@H]1C[C@@H]2[C@H](O)c1ccnc2ccc(OC)cc12	-16
COc1ccc(CN2CCC(c3cc4c(ncn4C)c(-c4ccc(OC)cc4)n3)CC2)cc1	-14
CC(C)OC(=O)CNC(=O)[C@H](CS)NC(=O)CC[C@H](N)C(=O)O	12
Fc1cccc(NC(=S)Nc2ccc3ccccc3c2)c1	-88*
Cc1cnn(Cc2nc(-c3ccc(NC(=O)c4cccc(C#N)c4)cc3)oc2C)c1	-50
CC(=O)N[C@H]1C[C@@H](c2cccc3cnccc23)O[C@@H](C2CCCCC2)C1	-43
C[C@@H]1CN([C@@H](C)CO)C(=O)c2ccccc2-c2ccccc2CO[C@@H]1CN(C)Cc1cccc(C(=O)O)c1	-35
CC(=O)O[C@H]1C(=O)[C@@]2(C)[C@H]([C@H](OC(=O)c3ccccc3)[C@]3(O)C[C@H](OC(=O)[C@H](O)[C@@H](NC(=O)c4ccccc4)c4ccccc4)C(C)=C1C3(C)C)[C@]1(OC(C)=O)CO[C@@H]1C[C@@H]2O	-82*!
Cn1ccc2c(-c3cc(N4CCCCC4)ncn3)ccnc21	24
CCc1ccccc1NC(=O)NCC(c1cccnc1)c1c[nH]c2ccccc12 (configuration not stated)	53
CC(C)CCN1C2(CCN(Cc3nccs3)C2)c2ccccc2S1(=O)=O (configuration not stated)	-96*
SMILES	Tg IFNy HTS
O=C(CCn1c(=O)sc2ccccc21)Nc1ccc(S(=O)(=O)N2CCCCC2)cc1	-88*
Cc1ccc(S(=O)(=O)Nc2ccc3c(c2)C(=O)N([C@@H](C)CO)C[C@H](C)[C@H](CN(C)S(=O)(=O)c2cccs2)OCCCC[C@@H](C)O3)cc1	-99*
O=C(NCC1CCCO1)C12CC3CC(CC(C3)C1)C2 (configuration not stated)	-30
CC(=O)[C@H]1[C@H](C#N)C[C@H]2[C@@H]3CC=C4C[C@@H](O)CC[C@]4(C)[C@H]3CC[C@@]21C	-84*
CO[C@H]1CN(C)C(=O)c2cc(NC(=O)c3cnccn3)ccc2OC[C@@H](C)NC[C@@H]1C	0
Cc1ccc(C)c(-c2coc(-c3ccc(NC(=O)Nc4ccccc4F)cc3)n2)c1	-35
Cc1oc(-c2ccc(NC(=O)c3cccc(C#N)c3)cc2)nc1Cn1cccn1	21
CN1CCN(C(=O)c2ccccn2)Cc2cccnc21	2
CCCc1ccc(S(=O)(=O)N2CCc3nc(-c4ccc(OC)cc4)sc3C2)cc1	16
Cc1ccc(S(=O)(=O)NCCc2csc(-c3ccc(F)cc3)n2)s1	-102*
COc1ccc(OCC(=O)N2CCC3(CC2)Nc2cc(OC)ccc2-n2cccc23)cc1	18
CCCc1nnc(NC(=O)C2CC(=O)N(CCc3c[nH]c4ccc(C)cc34)C2)s1 (configuration not stated)	46
CCNC(=O)c1nc(Nc2ccc(C)cc2)c2ccccc2n1	-26
COCCN(C)C(=O)C1CC2(CO1)c1ccccc1CN2CC1CC1 (configuration not stated)	-3
O=C1CC(c2ccsc2)c2cc3cn[nH]c3cc2N1 (configuration not stated)	1
CCn1c(CC2CCN(CCc3ccccc3)CC2)n[nH]c1=O	-5
Cc1c(C(=O)CSc2nc3ccccc3c(=O)[nH]2)c2ccccc2n1C	8
O=C(NCCSCc1ccco1)c1cnn(-c2ccccc2)c1C(F)(F)F	8
Cc1ccc(CNC(=O)Cn2ncc3c(N4CCCCC4)ncnc32)cc1	-103*
COc1ccc(C(=O)N(Cc2cccc(F)c2)C2(C(=O)NCc3ccccc3)CCN(C(C)=O)CC2)cc1	-53
COCC(=O)N1CCC2(CCC2NC(=O)c2cnccn2)CC1 (configuration not stated)	1
Cn1ccnc1-c1ccc(NCC2COCCO2)nn1 (configuration not stated)	62
CC(C)n1nc(Cn2ccnc2)c2c1CN(Cc1ccoc1)C2	-5
CC1(C)CCC(c2ccc(Cl)cc2)=C(CN2CCN(c3ccc(C(=O)NS(=O)(=O)c4ccc(N[C@H](CCN5CCOCC5)CSc5ccccc5)c(S(=O)(=O)C(F)(F)F)c4)cc3)CC2)C1	-72*
C[C@H](CO)N1C[C@H](C)[C@H](CN(C)C(=O)c2cc(-c3ccccc3)on2)OCc2cnnn2CCCC1=O	-76*
FC(F)(F)c1cccc(NN=C2CCSCC2)n1	28
